Reference: PubChem BioAssay
Calls of active or inactive are those of the source. Unless noted, no rule for the calls is given here.

Key:
[1] = test system: Wnt5a (protein binding on small-molecule microarray); test: small molecules binding Wnt5a protein – biophysical, small-molecule microarray, 635/667 nm fluorescence, primary screen (AID 1142); details: 635 nm fluorescence, higher = more signal;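 also: fluorescence read at 667 nm with signal to noise per printed feature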
[2] = ATP-based viability of Huh7 replicon cells – cell-based, CellTiter-Glo luminescence, basal, 48 h, cytotoxicity control for HCV replication inhibitor project, primary screen (AID 1143); details: higher = more signal, called active from +8 up or from −8 down;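 also: Huh7 hepatoma cells carrying a hepatitis C replication reporter with no stimulus; test concentration not given here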
[3] = Pseudomonas biofilm growth suppression – PAO1 strain, BacTiter-Glo luminescence, LB-PBS, primary screen (AID 1144); details: P. aeruginosa PAO1 biofilm, 12 h, higher = more signal
[4] = basal CRE-LacZ reporter activity in PC12 – cell-based, unstimulated, primary screen (AID 1145); details: no forskolin, luminescence, 4.5 h, higher = more signal, called active from +8 up or from −8 down
[5] = forskolin-driven CRE-LacZ activity in PC12 – cell-based, CRE-LacZ reporter, forskolin-stimulated, primary screen (AID 1146); details: luminescence, 4.5 h, higher = more signal, called active from +8 up or from −8 down;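 also: PC12 cells with 6xCRE LacZ reporter stimulated by forskolin 10 µM; beta-galactosidase reporter signal reflecting CREB driven transcription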
[6] = target: Streptavidin (Streptomyces avidinii) (UniProt P22629); test: compounds binding control protein streptavidin – biophysical, small-molecule microarray, 635/667 nm fluorescence, artefact control for SMM compound annotation, primary screen (AID 1147); details: higher = more signal;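 also: signal reflects streptavidin binding to arrayed compounds as a control protein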
[7] = probe aInhba binding on compound microarray – biochemical, small-molecule microarray, 635/667 nm fluorescence, primary screen (AID 1148); details: higher = more signal;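 also: score merges 667nm spot fluorescence with signal-to-noise for antibody binding to printed compounds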
Torsin-1A (Homo sapiens) [8] = target: Torsin-1A (Homo sapiens) (UniProt O14656); test: TOR1A wild-type binding on microarray – cell lysate, small-molecule microarray, lysate, 635/667 nm, primary screen (AID 1149); details: COS7 hTOR1A-WT lysate, 635 nm fluorescence, higher = more signal
Torsin-1A (Homo sapiens) [9] = target: Torsin-1A (Homo sapiens) (UniProt O14656); test: torsin A mutant lysate binding on microarrays – cell lysate, small-molecule microarray, COS7 lysate, 635/667 nm fluorescence, primary screen (AID 1150); details: COS7 hTOR1A mutant lysate, 635 nm fluorescence, higher = more signal;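 also: score pools 667 nm emission and signal to noise measuring lysate protein binding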
[10] = test system: Sonic hedgehog protein (Shh); test: Sonic hedgehog microarray binding compounds – biochemical, small-molecule microarray, 635/667 nm fluorescence, primary screen (AID 1151); details: 635 nm fluorescence, higher = more signal;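 also: Shh protein binding to compounds spotted on small-molecule microarray slides; score combines spot fluorescence intensity with signal-to-noise across triplicate slides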
[11] = optical density shifts of acrAB sulA E. coli – strain DRC41, OD650, 48 h, E. coli filamentation inducer project, primary screen (AID 1152); details: higher = more signal, called active from +8 up or from −8 down;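 also: E. coli MC1000 strain DRC41 lacking acrAB efflux pump and sulA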
[12] = probe aLefty1 binding on compound microarray – biochemical, small-molecule microarray, 635/667 nm fluorescence, primary screen (AID 1153); details: higher = more signal;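 also: score merges spot fluorescence with signal-to-noise ratio from the scanned slide images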
[13] = plasmodial surface anion channel blockers, osmotic lysis – cell-based, P. falciparum Indochina, OD700, 1 h, primary screen (AID 1154); details: P. falciparum Indochina infected RBC osmotic lysis, higher = more signal, called active from +8 up or from −8 down
[14] = plasmodial surface anion channel blockers, osmotic lysis – cell-based, P. falciparum Indochina, OD700, 2 h, primary screen (AID 1155);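 also: lysis reports solute entry through the parasite surface anion channel PSAC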; details: P. falciparum Indochina infected erythrocytes, higher = more signal, called active from +8 up or from −8 down
[15] = changes in parasitized red cell lysis, either direction – P. falciparum Indochina, OD700, 3 h, PSAC antagonist project, primary screen (AID 1156); details: P. falciparum-infected erythrocytes, osmotic lysis, higher = more signal, called active from +8 up or from −8 down
[16] = plasmodial surface anion channel blockers, osmotic lysis – cell-based, P. falciparum Indochina, OD700, 18 h, primary screen (AID 1157); details: P. falciparum Indochina infected erythrocytes, osmotic lysis OD700, 18 h; higher = more signal, called active from +8 up or from −8 down
[17] = S6 kinase pathway phospho-S6 level changes – cell-based, A549, cytoblot, luminescence, serum-stimulated, primary screen (AID 1158); details: 5 h, higher = more signal;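 also: serum-stimulated A549 lung adenocarcinoma cells; signal is phosphorylated S6 detected by cytoblot immunostaining with HRP secondary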
[18] = target: NADPH oxidase 2 (Homo sapiens) (UniProt P04839); test: compounds shifting NOX2 Amplex Red fluorescence – cell-based, HEK293-NOX2, PMA-stimulated, NOX inhibitor project, primary screen (AID 1159); details: 45 min, higher = more signal, called active from +8 up or from −8 down; also: test concentration not given here
[19] = target: NADPH oxidase 4 (Homo sapiens) (UniProt Q9NPH5); test: compounds shifting NOX4 Amplex Red fluorescence – cell-based, HEK293-NOX4, tetracycline-induced, NOX inhibitor project, primary screen (AID 1160); details: HEK293-NOX4, Amplex Red H2O2 fluorescence, 45 min; higher = more signal, called active from +8 up or from −8 down
[20] = target: NADPH oxidase 5 (Homo sapiens) (UniProt Q96PH1); test: compounds shifting NOX5 Amplex Red fluorescence – cell-based, HEK293-NOX5, NOX inhibitor project, primary screen (AID 1161); details: HEK293-NOX5, ionomycin, 45 min, higher = more signal
NADPH oxidase 5 (Homo sapiens), sequence (Q96PH1 whole entry, looked up): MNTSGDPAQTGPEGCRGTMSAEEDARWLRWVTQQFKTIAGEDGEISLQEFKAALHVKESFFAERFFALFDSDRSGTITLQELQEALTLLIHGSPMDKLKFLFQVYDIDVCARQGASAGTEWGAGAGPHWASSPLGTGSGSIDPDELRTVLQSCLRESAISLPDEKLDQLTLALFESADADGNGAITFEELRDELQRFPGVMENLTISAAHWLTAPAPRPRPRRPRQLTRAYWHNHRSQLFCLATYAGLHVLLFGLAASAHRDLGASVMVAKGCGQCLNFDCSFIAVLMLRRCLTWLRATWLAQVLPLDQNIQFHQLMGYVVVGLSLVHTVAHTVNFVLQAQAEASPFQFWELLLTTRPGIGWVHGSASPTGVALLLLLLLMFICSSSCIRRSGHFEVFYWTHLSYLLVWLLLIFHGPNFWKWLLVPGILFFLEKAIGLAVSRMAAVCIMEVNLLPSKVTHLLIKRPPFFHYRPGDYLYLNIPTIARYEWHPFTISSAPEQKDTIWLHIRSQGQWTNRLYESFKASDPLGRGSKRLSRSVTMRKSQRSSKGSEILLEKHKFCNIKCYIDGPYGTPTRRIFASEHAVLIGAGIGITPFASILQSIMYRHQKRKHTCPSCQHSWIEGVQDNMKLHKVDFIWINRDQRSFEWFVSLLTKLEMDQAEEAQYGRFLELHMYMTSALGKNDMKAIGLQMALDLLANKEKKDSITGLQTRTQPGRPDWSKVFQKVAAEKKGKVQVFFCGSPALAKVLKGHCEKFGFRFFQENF

NADPH oxidase 4 (Homo sapiens), sequence (Q9NPH5 whole entry, looked up): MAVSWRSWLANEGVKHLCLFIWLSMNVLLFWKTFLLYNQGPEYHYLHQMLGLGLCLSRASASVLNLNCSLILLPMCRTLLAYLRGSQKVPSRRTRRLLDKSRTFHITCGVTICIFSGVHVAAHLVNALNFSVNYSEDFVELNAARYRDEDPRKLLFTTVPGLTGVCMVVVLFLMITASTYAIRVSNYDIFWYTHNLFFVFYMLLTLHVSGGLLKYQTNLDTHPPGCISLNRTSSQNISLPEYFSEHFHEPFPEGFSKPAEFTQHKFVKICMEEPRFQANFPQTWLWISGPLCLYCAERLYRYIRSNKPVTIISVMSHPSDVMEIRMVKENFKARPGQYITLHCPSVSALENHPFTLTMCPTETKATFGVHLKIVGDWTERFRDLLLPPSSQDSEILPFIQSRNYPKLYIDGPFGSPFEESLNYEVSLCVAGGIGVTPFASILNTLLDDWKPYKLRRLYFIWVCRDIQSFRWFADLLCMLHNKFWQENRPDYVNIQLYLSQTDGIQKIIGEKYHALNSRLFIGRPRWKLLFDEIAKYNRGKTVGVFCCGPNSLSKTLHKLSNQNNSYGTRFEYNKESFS
Streptavidin (Streptomyces avidinii), sequence (P22629 whole entry, looked up): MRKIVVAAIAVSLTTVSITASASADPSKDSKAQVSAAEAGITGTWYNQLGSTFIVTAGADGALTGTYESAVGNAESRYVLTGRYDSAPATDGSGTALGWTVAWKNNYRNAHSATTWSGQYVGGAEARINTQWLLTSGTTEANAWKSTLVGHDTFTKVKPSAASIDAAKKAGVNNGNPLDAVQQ
Torsin-1A (Homo sapiens), sequence (O14656 whole entry, looked up): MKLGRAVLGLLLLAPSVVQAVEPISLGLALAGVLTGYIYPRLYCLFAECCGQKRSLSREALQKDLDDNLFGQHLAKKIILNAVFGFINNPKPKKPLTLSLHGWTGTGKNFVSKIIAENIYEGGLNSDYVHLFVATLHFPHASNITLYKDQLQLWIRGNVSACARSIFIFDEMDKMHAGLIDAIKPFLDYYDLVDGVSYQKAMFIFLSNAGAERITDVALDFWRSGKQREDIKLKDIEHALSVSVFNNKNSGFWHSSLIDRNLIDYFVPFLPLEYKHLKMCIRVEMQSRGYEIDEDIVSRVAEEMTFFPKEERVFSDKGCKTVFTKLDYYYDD
NADPH oxidase 2 (Homo sapiens), sequence (P04839 whole entry, looked up): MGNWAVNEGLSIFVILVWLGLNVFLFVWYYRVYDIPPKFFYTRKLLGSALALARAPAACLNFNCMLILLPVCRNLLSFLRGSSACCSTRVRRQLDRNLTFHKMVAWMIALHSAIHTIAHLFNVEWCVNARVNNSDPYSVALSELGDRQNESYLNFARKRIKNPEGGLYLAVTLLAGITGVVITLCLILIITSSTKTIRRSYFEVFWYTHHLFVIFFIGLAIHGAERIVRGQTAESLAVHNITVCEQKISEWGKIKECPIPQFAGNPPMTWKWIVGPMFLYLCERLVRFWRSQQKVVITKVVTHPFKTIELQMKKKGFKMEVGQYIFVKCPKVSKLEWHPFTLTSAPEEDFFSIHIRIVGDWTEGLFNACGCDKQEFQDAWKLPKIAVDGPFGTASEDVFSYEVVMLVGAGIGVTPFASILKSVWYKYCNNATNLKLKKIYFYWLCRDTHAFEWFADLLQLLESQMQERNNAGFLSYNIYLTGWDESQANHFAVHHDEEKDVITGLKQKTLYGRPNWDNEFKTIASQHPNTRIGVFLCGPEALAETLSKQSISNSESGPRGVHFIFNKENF

| SMILES | composite z-score [1] | z-score [2] | z-score [3] | z-score [4] | z-score [5] | composite z-score [6] | composite z-score [7] | composite z-score (Torsin-1A (Homo sapiens) [8]) | composite z-score (Torsin-1A (Homo sapiens) [9]) | composite z-score [10] | z-score [11] | composite z-score [12] | z-score [13] | z-score [14] | z-score [15] | z-score [16] | z-score [17] | z-score [18] | z-score [19] | z-score [20] |
| --- | --- | --- | --- | --- | --- | --- | --- | --- | --- | --- | --- | --- | --- | --- | --- | --- | --- | --- | --- | --- |
| CC(C)CON=C1C[C@@H](O)[C@@H](O)[C@@H]2[C@@H]3C(=O)N([C@@H](C)c4ccccc4)C(=O)[C@@H]3CC[C@@H]12 | -0.0932 | -0.192 (inactive) | 0.374 (inactive) | 0.149 (inactive) | -0.776 (inactive) | 0.0337 | -0.0791 | -0.0344 | 0.118 | -0.104 | -0.196 (inactive) | -0.0155 | 0.694 (inactive) | 0.63 (inactive) | 0.181 (inactive) | 0.281 (inactive) | -0.691 | -1.96 (inactive) | 0.799 (inactive) | -0.519 |
| C[C@@H]1CC[C@H]2C(=O)OC(CN3C(=O)c4ccccc4C3=O)CN2[C@H]1c1ccc(Br)cc1 (stereo not given in full) | -0.0102 | 0.135 (inactive) | 0.447 (inactive) | 1.19 (inactive) | -0.841 (inactive) | 0.942 | -0.045 | -0.0288 | 0.396 | -0.365 | 0.634 (inactive) | 0.0315 | 3.61 (inactive) | 0.63 (inactive) | -0.694 (inactive) | 0.246 (inactive) | 0.134 | 0.371 (inactive) | 0.182 (inactive) | -0.055 |
| COc1cccc([C@H]2Oc3ccc(OC)cc3C(=NO[C@@H](C)c3cc(-c4c(C)cc(C)cc4C)no3)[C@@H]2O)c1 | -0.556 | -0.686 (inactive) | 0.409 (inactive) | 1.42 (inactive) | 0.596 (inactive) | -0.756 | -0.23 | -1.26 | -0.489 | -2.3 | -1.74 (inactive) | -0.0061 | 5.05 (inactive) | 1.38 (inactive) | -0.0548 (inactive) | 0.907 (inactive) | -0.902 | 0.314 (inactive) | 0.21 (inactive) | -0.577 |
| C=C(C)C(=O)OC[C@H]1CN2[C@@H](CC[C@@H](C)[C@@H]2c2ccc(Br)cc2)C(=O)O1 | -0.219 | 0.411 (inactive) | -0.694 (inactive) | -0.654 (inactive) | -0.777 (inactive) | 0.0906 | -0.154 | 0.334 | 0.0188 | 0.0827 | -1.41 (inactive) | -0.143 | 3.08 (inactive) | -0.0269 (inactive) | -0.691 (inactive) | -0.196 (inactive) | 0.861 | -1.81 (inactive) | 0.0898 (inactive) | -1.61 |
| COc1cccc([C@H]2Oc3ccc(OC)cc3C(=NOCC[C@@H]3C=C[C@H](OC(C)=O)[C@@H](COC(C)=O)O3)[C@@H]2O)c1 | 0.0377 | -0.0868 (inactive) | 1.43 (inactive) | 5.08 (inactive) | 0.497 (inactive) | -0.112 | -0.154 | 0.186 | 0.273 | 0.509 | -1.05 (inactive) | -0.18 | 1.16 (inactive) | 0.236 (inactive) | -0.125 (inactive) | 0.416 (inactive) | -1.04 | 0.511 (inactive) | 1.03 (inactive) | -0.14 |
| CCOC(=O)[C@H](CC(C)C)NC(=O)CCC1CC(OC(=O)NCc2ccc3c(c2)OCO3)CC2(CCCC(COC(=O)NCc3ccccc3)O2)O1 (stereo not given in full) | -0.0368 | -0.72 (inactive) | 0.0377 (inactive) | -0.437 (inactive) | -0.256 (inactive) | 0.324 | 0.0712 | 0.288 | 0.245 | 1.84 | -0.729 (inactive) | 0.0004 | 7.67 (inactive) | 0.795 (inactive) | -0.626 (inactive) | 0.297 (inactive) | -0.251 | -0.398 (inactive) | 0.47 (inactive) | 0.202 |
| CCOC(=O)[C@H](CC(C)C)NC(=O)CCC1CC(OC(=O)NCc2ccc3c(c2)OCO3)CC2(CCCC(COC(=O)NCCc3ccccc3OC)O2)O1 (stereo not given in full) | 0.08 | -0.556 (inactive) | 0.162 (inactive) | -0.0755 (inactive) | 0.101 (inactive) | 0.512 | -0.128 | -0.0035 | 0.582 | 1.19 | -1.08 (inactive) | 0.0437 | -1.67 (inactive) | -0.213 (inactive) | -1.01 (inactive) | -0.143 (inactive) | -0.116 | 0.0807 (inactive) | 0.886 (inactive) | 1.24 |
| CCCNC(=O)OC[C@H]1O[C@H](CCON=C2c3cc(OC)ccc3O[C@H](c3cccc(OC)c3)[C@H]2O)C=C[C@@H]1Oc1ccc(OC)cc1 | 0.298 | -0.69 (inactive) | 0.298 (inactive) | 4.37 (inactive) | 0.469 (inactive) | 0.474 | -0.0011 | 0.442 | 0.818 | 0.436 | 0.447 (inactive) | -0.0637 | 3.13 (inactive) | 0.855 (inactive) | 0.431 (inactive) | 0.563 (inactive) | -0.641 | 0.461 (inactive) | 0.455 (inactive) | -0.473 |
| COC(=O)[C@H](C)NC(=O)CCC1CC(OC(=O)NCc2cccc3ccccc23)CC2(CCCC(COC(=O)NCc3ccccc3)O2)O1 (stereo not given in full) | 0.276 | -1.12 (inactive) | -1.33 (inactive) | -0.437 (inactive) | 0.0493 (inactive) | 0.777 | 0.0901 | 0.283 | 0.542 | 1.07 | -0.249 (inactive) | 0.378 | 0.385 (inactive) | -0.254 (inactive) | 0.0409 (inactive) | 0.0533 (inactive) | 0.362 | 1.42 (inactive) | 0.73 (inactive) | 1.06 |
